This is an account of results in PubChem BioAssay.

Structures are written as SMILES. Inconclusive results are not listed. For some assays here: Potency and affinity values are given separately. Activity calls are given as the source filed them. Unless noted, no rule for the calls is given here.

The nature of test [1]: viability loss in pontine glioma line – cell-based, SU-DIPG-XIII, MIPE4.0, CellTiter-Glo, qHTS, dose response (AID 1347061; cut-off not given, nearly all actives have AC50 up to about 37 µM;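 also: cells exposed to compound for 48 hours before readout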). The following applies: CellTiter-Glo ATP luminescence.
Test [2] in a line: growth inhibition of DIPG cells – cell-based, MIPE4.0 library, CellTiter-Glo luminescence, qHTS (AID 1347066; cut-off not given, nearly all actives have AC50 up to about 30 µM;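 also: cells exposed to compound for 48 hours before readout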). The note with it: SU-DIPG-VI viability, CellTiter-Glo ATP luminescence.
The nature of test [3]: blockers of polyQ-driven CASP3 activation – cell-based (AID 1583). The note with it: polyglutamine-induced caspase-3 activation, cell assay; stronger effect = higher value;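 tested at 10 µM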.
A short description of test [4]: yeast 75Q aggregation reduction – 75Q-TubU reporter (AID 1593). The note with it: Yeast 75Q polyglutamine aggregation reporter.
Test [5] in a line: restoration of touch response, mutant HTT neurons – whole organism, C. elegans mechanosensory neurons, N-terminal huntingtin (AID 1599). The note with it: C. elegans polyQ-huntingtin mechanosensory neurons, stronger effect = higher value.
Test [6] is described as follows: blockers of cytochrome c efflux from mitochondria – biochemical, purified mitochondria (AID 1603).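 Also: mouse liver mitochondria challenged with calcium chloride; signal normalized to the plate average as 100%.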 The following applies: stronger effect = lower value.
Test [7] is described as follows: compounds altering circadian rhythm period length – cell-based, LOPAC library, luminescence reporter (AID 2774).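 Also: values are relative to mean of DMSO wells on each plate.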 The note with it: circadian reporter cells, at 7 µM, actives lie on both sides.
Test [8] relates to Hepatitis C virus NS3 helicase. Put plainly: blockers of NS3h binding to ssDNA – biochemical, fluorescence polarization, LOPAC1280 library, primary screen (AID 687035; in the data active = inhibition above about 37%). The note with it: Purified HCV NS3 helicase, Cy5-dT15 ssDNA binding fluorescence polarization; stronger effect = higher value; concentration not given here.
Test [9] can be described thus: compounds altering Cy5-DNA-NS3h complex signal – biochemical, LOPAC1280, artefact control for HCV NS3 helicase inhibitor project (AID 687037). The following applies: Cy5-DNA-NS3h complex fluorescence interference counterscreen.
Test [10] addresses NAD(+) hydrolase SARM1 (Homo sapiens) (UniProt Q6SZW1). Briefly: blocking NAD cleavage by SARM1 SAM-TIR – cell lysate, NAD-Glo luminescence (AID 1508614;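 active = compound whose remaining NAD level is above about 45 nM, limit read from the data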;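 also: higher remaining NAD means stronger inhibition of SARM1 NADase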). The following applies: SAM-TIR HEK293T lysate NADase, at 1 µM, stronger effect = higher value.
A short description of test [11]: compounds altering viability of human ES cells (AID 493140).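 Also: cells exposed to compounds for four days before counting.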 The note with it: human embryonic stem cell survival screen; stronger effect = higher value.
Test [12] can be described thus: drug combination toxicity in non-malignant astrocytes – cell-based, BGB or cisplatin IC20 combos, cytotoxicity control for chromothriptic childhood tumor combination screen (AID 1671460; in the data active = inhibition above about 80%;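 also: cells exposed to compounds for 96 hours before viability readout; 0% = vehicle and 100% = killing control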). The following applies: Human astrocytes, viability inhibition, drug combinations, at 0.5 µM, stronger effect = higher value.
A short description of test [13]: viability loss in pontine glioma line – cell-based, JHH-DIPG-1, MIPE4.0, CellTiter-Glo, qHTS, dose response (AID 1347062; cut-off not given, nearly all actives have AC50 up to about 27 µM). The following applies: JHH-DIPG-1 viability, CellTiter-Glo ATP luminescence.
Test [14] is described as follows: blockers of cellular phospholipid synthesis – cell-based, LOPAC library, screen 4, primary screen (AID 1347384). The following applies: animal cells, phospholipid biosynthesis inhibition screen; at 10 µM.
The nature of test [15]: compounds altering HSF1 focus formation in cells – imaging, Selleck Cancer Library (AID 1347162; in the data active = plate-normalised HSF1 focus index below about 0.46). The note with it: human cells, HSF1 nuclear foci imaging, at 10 µM; SSMD: measured here: HSF1 foci SSMD mean; cell count: measured here: cell number; plate-normalised HSF1 focus index: stronger effect = lower value.
Test [16] is described as follows: viability loss in pontine glioma line – cell-based, SU-DIPG-IV, MIPE4.0, CellTiter-Glo, qHTS, dose response (AID 1347063; cut-off not given, nearly all actives have AC50 up to about 30 µM;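 also: compound exposure lasted 48 hours before the viability readout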). The note with it: CellTiter-Glo ATP luminescence.
Test [17] is described as follows: viability loss in pontine glioma line – cell-based, SU-DIPG-XIII, MIPE5.0, CellTiter-Glo, qHTS, dose response (AID 1347064; cut-off not given, nearly all actives have AC50 up to about 23 µM). The following applies: CellTiter-Glo ATP luminescence.
The target of test [18] is Mitogen-activated protein kinase 7 (Homo sapiens) (UniProt Q13164). Briefly: Gal4-ERK5 driven luciferase induction – cell-based, HTS, primary screen (AID 1508626;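 active = luciferase signal above three times the same-plate solvent-only control wells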;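 also: luciferase driven by Gal4-ERK5 fusion binding five Gal4 sites before minimal TATA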). The note with it: HeLa Gal4-ERK5 transactivation, 18 h, at 5 µM, stronger effect = higher value.
[19] abbreviates: measured here: combo with BGB IC20.
[20] abbreviates: measured here: combo with cisplatin IC20.

Sequence of NAD(+) hydrolase SARM1 (Homo sapiens) (Q6SZW1 whole entry, looked up): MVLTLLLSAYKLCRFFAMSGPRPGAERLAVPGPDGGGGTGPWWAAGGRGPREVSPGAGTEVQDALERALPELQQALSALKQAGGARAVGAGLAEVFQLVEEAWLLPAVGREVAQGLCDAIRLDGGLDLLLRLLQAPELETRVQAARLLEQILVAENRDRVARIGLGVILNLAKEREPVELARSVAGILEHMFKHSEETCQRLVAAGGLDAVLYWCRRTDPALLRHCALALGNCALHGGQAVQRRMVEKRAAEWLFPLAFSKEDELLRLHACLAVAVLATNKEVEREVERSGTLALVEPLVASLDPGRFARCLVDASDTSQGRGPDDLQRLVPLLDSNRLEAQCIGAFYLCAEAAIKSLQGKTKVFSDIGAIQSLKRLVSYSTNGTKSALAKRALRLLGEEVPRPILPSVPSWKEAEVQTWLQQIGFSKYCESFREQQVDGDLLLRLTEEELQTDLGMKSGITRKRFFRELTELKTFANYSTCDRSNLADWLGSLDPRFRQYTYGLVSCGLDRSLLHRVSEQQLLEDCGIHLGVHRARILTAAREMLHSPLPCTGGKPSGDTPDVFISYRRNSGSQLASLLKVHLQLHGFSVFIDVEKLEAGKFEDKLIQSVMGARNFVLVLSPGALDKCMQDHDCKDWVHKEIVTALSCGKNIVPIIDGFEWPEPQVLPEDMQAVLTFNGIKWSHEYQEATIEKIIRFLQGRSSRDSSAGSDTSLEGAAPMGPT
Sequence of Mitogen-activated protein kinase 7 (Homo sapiens) (Q13164 whole entry, looked up, the tested form may be a part): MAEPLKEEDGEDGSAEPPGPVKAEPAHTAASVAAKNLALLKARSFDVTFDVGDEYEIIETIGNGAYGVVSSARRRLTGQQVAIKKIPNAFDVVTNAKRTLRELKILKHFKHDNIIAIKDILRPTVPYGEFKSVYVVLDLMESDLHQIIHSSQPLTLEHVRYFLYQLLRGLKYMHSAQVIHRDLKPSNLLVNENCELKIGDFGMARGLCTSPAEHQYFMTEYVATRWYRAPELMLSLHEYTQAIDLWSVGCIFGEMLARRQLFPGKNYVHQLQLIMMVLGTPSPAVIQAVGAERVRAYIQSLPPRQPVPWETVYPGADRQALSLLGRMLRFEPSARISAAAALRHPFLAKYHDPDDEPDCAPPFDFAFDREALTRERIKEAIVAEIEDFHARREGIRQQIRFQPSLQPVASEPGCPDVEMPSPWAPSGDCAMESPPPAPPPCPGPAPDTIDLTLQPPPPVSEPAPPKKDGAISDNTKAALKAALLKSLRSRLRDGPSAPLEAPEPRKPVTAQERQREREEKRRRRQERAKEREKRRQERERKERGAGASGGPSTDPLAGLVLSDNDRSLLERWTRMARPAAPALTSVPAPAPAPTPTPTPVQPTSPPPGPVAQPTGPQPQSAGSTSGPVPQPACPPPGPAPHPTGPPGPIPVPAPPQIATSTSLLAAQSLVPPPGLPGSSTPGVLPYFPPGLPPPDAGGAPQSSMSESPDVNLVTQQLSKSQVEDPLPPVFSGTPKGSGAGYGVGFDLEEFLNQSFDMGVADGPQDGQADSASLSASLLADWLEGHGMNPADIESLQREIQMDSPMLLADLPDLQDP

On to `COC(=O)Nc1nc2ccc(C(=O)c3ccc(F)cc3)cc2[nH]1`, for which the outcome in [1] and in test [2] was inactive.
Regarding `CN1CCC[C@H]1c1cccnc1`, the inhibition in [3] was -24.3%; in test [8], 0% (inactive). Further, in test [4], the score came out at 1.39. In test [5], this compound had a rescue above control of 3.58. Moreover, the cytochrome c release ratio in [6] was 0.71. Further, the period change in test [7] is 0.09 h (inactive). In addition, the fluorescence ratio (interference) in test [9] is 1 (inactive). Further, the remaining NAD in [10] is 10 nM (inactive).
In the case of `CC(C)(C)NC(=O)[C@@H]1C[C@@H]2CCCC[C@@H]2CN1C[C@@H](O)[C@H](Cc1ccccc1)NC(=O)[C@H](CC(N)=O)NC(=O)c1ccc2ccccc2n1`, the survival in [11] is 25.4 (inactive).
With `NC(=O)c1ncn(C2OC(CO)C(O)C2O)n1` (configuration not stated), the inhibition in [12] is -5.97% (inactive); in [12] (setting [19]), -5.76%; in [12] (setting [20]) it was -5.35%.
On to `CC(C)c1ccc2c(c1)c(SC(C)(C)C)c(CC(C)(C)C(=O)O)n2Cc1ccc(Cl)cc1`, for which, in [7], the period change was 0.025 h (inactive). Also, the inhibition in [8] was 0% (inactive). Further, the fluorescence ratio (interference) in [9] was 0.9 (inactive). For the same compound, the result in test [13] and in test [14] was inactive.
In the case of `Nc1nc(Cl)nc2c1ncn2[C@H]1C[C@H](O)[C@@H](CO)O1`, the compound was called inactive in [1]. Also, in test [15], the SSMD was -4.5, the cell count came out at 6930 and the plate-normalised HSF1 focus index was 0.776 (inactive).
As to `NC(Cc1cc(I)c(Oc2ccc(O)c(I)c2)c(I)c1)C(=O)O` (configuration not stated), the inhibition in test [3] is 2%. Further, the score in test [4] was found to be 1.27. Besides, in test [5], the rescue above control was -0.14. Besides, in [6], the cytochrome c release ratio was 4.78.
As to `O=C1C(c2c(O)[nH]c3ccccc23)=Nc2ccccc21`, the survival in test [11] was 88 (inactive). In addition, the call in test [13] and in test [2] was inactive. Further, the AC50 in [16] was 13.2 µM (active).
As to `COc1cc(C[C@@H](CO)[C@H](CO)Cc2ccc(O)c(OC)c2)ccc1O`, the result in test [17] was inactive.
As for `O=C(O)C[C@H](O)C[C@H](O)/C=C/c1c(C2CC2)nc2ccccc2c1-c1ccc(F)cc1`, the call in test [2] was inactive. Besides, in [10], the remaining NAD was 10 nM (inactive).
As to `O=C1c2c(O)cc(O)cc2O[C@H](c2ccc(O)c(O)c2)[C@H]1O`, the result in test [13] and in test [2] was inactive.
On to `CC1CNc2c(cccc2S(=O)(=O)N[C@@H](CCCN=C(N)N)C(=O)N2CC[C@@H](C)C[C@@H]2C(=O)O)C1` (some centres not stated), for which the compound was called inactive in test [17] and in test [2].
Consider `CN1[C@@H]2CC[C@H]1CC(OC(=O)C(CO)c1ccccc1)C2` (some centres not stated), for which the remaining NAD in test [10] is 10 nM (inactive). The luciferase signal in test [18] is 44 AU (inactive).
On to `CC(N)(Cc1ccc(O)c(O)c1)C(=O)O` (configuration not stated), for which the period change in test [7] was -0.1 h (inactive). Also, the inhibition in test [8] was 0% (inactive). Moreover, the fluorescence ratio (interference) in test [9] was 1 (inactive). For the same compound, the call in test [14] was inactive.
`CO[C@H]1/C=C/O[C@@]2(C)Oc3c(C)c(O)c4c(O)c(c(C=NN5CCN(C)CC5)c(O)c4c3C2=O)NC(=O)/C(C)=C\C=C\[C@H](C)[C@H](O)[C@@H](C)[C@@H](O)[C@@H](C)[C@H](OC(C)=O)[C@@H]1C`: the inhibition in [12] is -6.54% (inactive); in test [12] (setting [19]), -11%; in [12] (setting [20]), -7.29%.
